# High-throughput results: PubChem, National Center for Advancing Translational Sciences (NCATS)
# An excerpt weighted towards active compounds, which were near 12% of everything screened.
# HP1b chromo inh – HP1-beta chromodomain-methylated histone interaction inhibition; AlphaScreen HP1-beta / biotin-H3K9me3 peptide binding; hit rate 0.56% among 390,000; Potency, µM (top dose mostly 114 µM), inactives show top-dose activity change, negative = inhibition, actives largely listed as inhibitors; AID 540317; further: nearly all actives have a fitted effect of over 70% in size
# Target sequence (P83916 whole entry, looked up): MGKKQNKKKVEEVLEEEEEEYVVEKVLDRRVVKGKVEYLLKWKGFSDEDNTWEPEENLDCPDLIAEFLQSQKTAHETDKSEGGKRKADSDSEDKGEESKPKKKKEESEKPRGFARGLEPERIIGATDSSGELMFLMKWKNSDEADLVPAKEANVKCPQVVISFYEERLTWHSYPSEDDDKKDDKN
#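 AlphaScreen: HP1-beta (50 nM) preformed 30 min with biotin-H3(1-18)K9me3 peptide (50 nM) in PBS pH 7.4, 0.01% Tween-20. Compound added for 30 min at RT, then streptavidin donor/nickel chelate acceptor beads (10 ug/mL) for 30 min.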
# Sfp PPTase inh – blocks B. subtilis Sfp PPTase activity; Potency, µM, without a hit: largest response in the series, negative = inhibition, most hits filed as inhibitors; Biochemical Sfp PPTase activity, qHTS; Q9F4F7; AID 1490; hit rate 3.5% among 310,000;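 further: the enzyme is Sfp with the accession as filed and its product quenches rhodamine fluorescence; 0% = enzyme reaction without inhibitor and -100% = no enzyme wells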
#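 After 15 min at room temperature with compound, 15 nM Sfp received 5 uM rhodamine-CoA plus 12.5 uM BHQ-2-ybbR (50 mM Hepes pH 7.6, 10 mM MgCl2). Rate came from the fluorescence difference over 30 min, ex 525/em 598 nm.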
# G9a block – blocks human histone lysine methyltransferase G9a; Potency, µM (titrated, usually from 102 µM), for the others: at the top dose activity, negative = inhibition, hits mostly inhibitors; AID 504332; hit rate 8.8% among 350,000; G9a H3K9 monomethylation, AlphaScreen, 2 h; further: on the % scale 0 is the no-effect control and ±100 the full control effect; nearly all actives have a fitted effect of over 75% in size
# Target sequence (Q96KQ7 913-1193 limits assumed): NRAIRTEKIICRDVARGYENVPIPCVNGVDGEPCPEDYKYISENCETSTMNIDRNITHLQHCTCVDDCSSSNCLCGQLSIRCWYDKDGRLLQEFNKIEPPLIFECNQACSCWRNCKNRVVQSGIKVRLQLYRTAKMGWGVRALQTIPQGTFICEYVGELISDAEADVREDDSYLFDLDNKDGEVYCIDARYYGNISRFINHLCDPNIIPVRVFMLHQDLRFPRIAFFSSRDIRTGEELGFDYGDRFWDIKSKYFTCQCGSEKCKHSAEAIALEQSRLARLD
#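 Chemiluminescent proximity detection of H3K9 monomethylation, read after 10 min bead incubation in the dark. Reaction: 20 nM G9a, 500 nM biotin-H3K9 peptide, 20 uM SAM cofactor, 2 h, room temperature, following 15 min enzyme-compound preincubation.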
# BAZ2B inh – inhibitors of human BAZ2B bromodomain | Q9UIF8 | AlphaScreen BAZ2B-H3K14Ac peptide displacement | Potency, µM (doses to about 114 µM), for the others: at the highest dose activity change, negative = inhibition, usual class: inhibitors | hit rate 4.4% among 360,000; further: on the % scale 0 is the no-effect control and ±100 the full control effect; nearly all actives have a fitted effect of over 60% in size
#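 Compounds, titrated to a top concentration of 110 uM, were incubated 30 min at room temperature with preformed BAZ2B/acetyl-K14 H3 peptide complex (50 nM each). Proximity signal was measured by AlphaScreen after 20 min with beads.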
# JMJD2A Tudor inh – inhibitors of human JMJD2A Tudor domain; O75164; AlphaScreen JMJD2A-Tudor / H3K4me3 peptide binding; Potency, µM (highest dose often 114 µM), for inactives: top-dose activity change, negative = inhibition, actives largely listed as inhibitors; hit rate 4.4% among 390,000; AID 504339; further: on the % scale 0 is the no-effect control and ±100 the full control effect; nearly all actives have a fitted effect of over 50% in size
# * = called active by the depositor; ? = inconclusive; . = no result shown; [ ] = dose if it differs, or a comment. The call rests on the fitted dose curve; in most records, active means well fitted curve in the direction sought with a large enough effect; inconclusive means small, poorly fitted or top-dose-only effect, or another doubt; inactive means no such curve, though single readings can be large; an effect the other way counts as inactive or inconclusive. Potency means the concentration at half of the fitted maximal effect.
SMILES,HP1b chromo inh,Sfp PPTase inh,G9a block,BAZ2B inh,JMJD2A Tudor inh
O=C(Nc1nc2c(s1)CCc1ccccc1-2)c1ccco1,-9.4%,-14.9%,?,-32.7%,?
O=C1Nc2ccccc2Oc2cc(Oc3ccccc3)ccc21,?,.,?,44.7µM*,50.1µM*
Cc1cccn2c(=O)c(C=C(C#N)C#N)c(N3CCN(c4ccccc4)CC3)nc12,-6.8%,-1.2%,?,?,?
O=C(O)c1cccc2cccc(-c3c4ccc(=O)c(O)c-4oc4c(O)c(O)ccc34)c12,?,.,.,.,0.794µM*
CN1CCN(c2nc3c(c(=O)n(C)c(=O)n3C)n2Cc2cccc3ccccc23)CC1,5.6%,7.8%,44.7µM*,-36.1%,-20.4%
COC(=O)C1C2CC3c4[nH]c5cc(OC)ccc5c4CCN3CC2CC(OC)C1OC (stereo not given),.,-23.8%,?,.,.
Cc1ccnc(NC(c2ccccc2F)c2ccc3cccnc3c2O)c1 (stereo not given),7.0%,.,?,25.1µM*,12.6µM*
Nc1nc(-c2ccccc2)c(-c2ccc([N+](=O)[O-])cc2)s1,16.4%,9.5%,-39.7%,-17.9%,-14.6%
O=C(CCc1ccco1)CCc1ccco1,?,.,.,.,56.2µM*
CCOc1cc(N2CCOCC2)c(OCC)cc1NC(=O)c1cc(S(=O)(=O)N2CCOCC2)ccc1C,-2.3%,.,.,.,-35.4%
Cc1cccc(Cn2c(SCc3ccc(C(=O)NCc4cccs4)cc3)nc3cccnc32)c1,29.3%,.,?,-3.8%,-14.9%
Fc1c(F)c(F)c(/C=N/NC(=S)Nc2cccnc2)c(F)c1F,30.1%,2.1%,47.0%[12.7 µM],-12.5%,-20.2%
CCC(NC(=O)Nc1ccc(OC)c(OC)c1)c1c(-n2cccc2)sc2c1CCN(C)C2 (stereo not given),?,.,?,50.1µM*,?
COc1ccc(CCC(=O)N2CCCC(Nc3ccc(C)c(C)c3)C2)cc1OC (stereo not given),-13.6%,6.6%,44.7µM*,?,?
COc1ccc(CCN2CN(S(=O)(=O)c3ccccc3)c3nc4ccccc4nc32)cc1,19.8%,16.4%,?,-21.2%,-21.4%
CC(C)(C)OC(=O)N/N=C\c1ccc(OC(=O)c2ccco2)cc1,-11.9%,11.6%,-39.7%,18.2%,31.6µM*
Cc1ccc(N2CC(NC(=O)c3ccc(Br)o3)CC2=O)cc1C (stereo not given),9.9%,.,6.4%[59 µM],-6.5%,-8.1%
Cc1nn(C(C)(C)C)c(OC(=O)C(C)(C)C)c1Sc1ccccc1,69.7%,.,65.5%[59 µM],78.6%,25.6%
Cc1cc(C(=O)CCC(=O)N(C)CC(=O)Nc2c(Cl)cccc2Cl)c(C)s1,19.4%,.,-30.7%,-2.3%,-9.7%
O=S(=O)(c1cccc(NC(=S)NCc2ccco2)c1)N1CCOCC1,15.7%,5.2%,?,-10.4%,-15.3%
Cc1ccc(-c2nn(-c3ccccc3)cc2CN(Cc2ccccc2)C(=O)c2ccco2)o1,-37.3%,17.8µM*,31.6µM*,31.6µM*,56.2µM*
CN(C)c1ncc2nc(-c3cccs3)c(=O)n(-c3ccccc3)c2n1,.,9.0%,5.7%[0.501 µM],.,.
O=C(COC(=O)c1cc(-c2ccco2)nc2ccccc12)NCc1ccc2c(c1)OCO2,22.8%,-16.5%,12.6µM*,-9.2%,-13.7%
Cc1cc(N2CCN(C)CC2)nc(=S)[nH]1,54.2%,50.1µM*,39.8µM*,-29.5%,-9.0%
CN(CC(=O)N(C)CC(=O)Nc1c(Cl)cccc1Cl)Cc1ccccc1F,48.4%,.,.,.,-5.2%
SMILES,HP1b chromo inh,Sfp PPTase inh,G9a block,BAZ2B inh,JMJD2A Tudor inh
COC(=O)[C@H](COC(C)(C)C)NC(=O)O[C@@H]1Cc2cc(OC)ccc2O[C@H]1c1cccc(OC)c1,.,-15.2%,.,.,.
Cc1nc(NC2CCCCC2)c2nc(-c3ccccc3)n(CCN3CCCCC3)c2n1,.,11.6%,.,.,.
O=C1CC(c2ccco2)CC(O)=C1C=NCCO (stereo not given),33.3%,?,79.4µM*,11.8%,-4.1%
COc1cc(OC)c(OC)cc1/C=N/NC(=O)C[n+]1ccccc1,14.5%,-2.6%,26.5%[59 µM],-6.3%,-2.9%
COc1cc(C(CC(=O)Nc2ccc(F)cc2F)N2Cc3ccccc3C2=O)cc(OC)c1OC (stereo not given),20.0%,.,-6.6%[59 µM],-11.8%,-7.6%
CC1(C)CC(=O)C(C(C2=C(O)CC(C)(C)CC2=O)c2cccs2)C(=O)C1 (stereo not given),20.6%,22.4µM*,44.7µM*,3.4%,-18.8%
